Records with an inconclusive call do not appear. Where a call stands in place of a potency, no number is given. Activity calls are given as the source filed them. The call rests on the fitted dose curve; in most records, active means well fitted inhibition curve with a large enough effect; inconclusive means small, poorly fitted or top-dose-only effect; inactive means no such curve, though single readings can be large or run the other way.
Test: Confirmatory qHTS for Identification of Small Molecule Inhibitors of Huntingtin Promoter Activity; further: nearly all actives have a fitted effect of over 65% in size
Conditions: HEK293 HTT promoter firefly luciferase reporter, 24 h; series mostly up to 57.5 µM
Outline: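 Activity normalized between vehicle control (0%) and zero RLU (-100%) from firefly luminescence (Dual-Glo). Compounds, up to 57.5 uM final, incubated 24 h at 37C on HEK293 reporter cells plated 24 h earlier.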
Potency means the concentration at half of the fitted maximal effect.

Question: For Cc1ccc(-n2ncc3c(N(C)Cc4ccccc4)ncnc32)cc1, which Potency is on record?
Answer: inactive

Question: For CCOc1ccccc1C(=O)Nc1nc2c(s1)CC(C)CC2 (stereo not given), which Potency is on record?
Answer: inactive

Question: For O=C(CSc1ccc(-c2ccccn2)nn1)Nc1ccc(F)c(F)c1, which Potency is on record?
Answer: inactive

Question: For CCOc1ccc(C(=O)Nc2ccc(S(=O)(=O)N3CCCCC3c3cccnc3)cc2)cc1 (stereo not given), which Potency is on record?
Answer: 21.3 µM (active)

Question: With Cc1ccc(C(=O)Nc2ccc(F)cc2)cc1S(=O)(=O)N1CCCCCC1 as the molecule, how does the Potency read?
Answer: inactive

Question: For Cc1cc(Nc2cccc(C(F)(F)F)c2)nc2ccc(NC(=O)c3cccnc3)cc12, which Potency is on record?
Answer: 19 µM (active)

Question: For CCN(CC)CCNC(=O)c1c(C)[nH]c(C=C2C(=O)Nc3ccc(F)cc32)c1C, which Potency is on record?
Answer: inactive

Question: With COC[C@H](NC(=O)c1cnc(C)s1)C(=O)N[C@@H](COC)C(=O)N[C@@H](Cc1ccccc1)C(=O)[C@@]1(C)CO1 as the molecule, how does the Potency read?
Answer: 0.301 µM (active)

Question: For CCn1cc(C(=O)N2CCN(c3ccc(C)cc3)C(C)C2)c(=O)c2cc(S(=O)(=O)N3CCCC3)ccc21 (stereo not given), which Potency is on record?
Answer: inactive

Question: For CC(=O)c1ccc(NS(=O)(=O)c2ccc3[nH]c(=O)[nH]c3c2)cc1, which Potency is on record?
Answer: inactive

Question: For O=C(O)c1cc(-n2c(/C=C\c3ccc(F)cc3)nc3ccccc3c2=O)ccc1Cl, which Potency is on record?
Answer: inactive

Question: For COc1ccc(-c2nc(N3CCOCC3)c3sc(CN(C)c4ncc(C(=O)NO)cn4)cc3n2)cn1, which Potency is on record?
Answer: inactive

Question: With Cc1cccc(S(=O)(=O)Nc2cccc(-c3ccc(N4CCCCC4)nn3)c2)c1 as the molecule, how does the Potency read?
Answer: inactive

Question: For CN(C)Cc1c(C(=O)NCCOc2ccc(C(=O)NO)cc2)oc2ccccc12, which Potency is on record?
Answer: inactive

Question: Which Potency does the source give for CC(C)[C@H](CO)Nc1nc(Nc2ccc(C(=O)O)c(Cl)c2)c2ncn(C(C)C)c2n1 here?
Answer: inactive

Question: For Cc1ccc(C2=CC(c3ccc(Cl)cc3)n3nc(-c4ccc(C)cc4)nc3N2)cc1 (stereo not given), which Potency is on record?
Answer: inactive

Question: For CC(=O)c1ccc(N2CCN(c3ncnc4c3cnn4-c3cc(Cl)ccc3C)CC2)cc1, which Potency is on record?
Answer: 7.57 µM (active)

Question: Which Potency does the source give for COc1cc(OC)c(OC)cc1/C=C/c1nc2cc3ccccc3cc2c(=O)n1-c1ccc(F)c(Cl)c1 here?
Answer: inactive

Question: With COc1cccc(N2CCN(C(=O)c3cccc(-n4c(C)nc5cccnc54)c3)CC2)c1 as the molecule, how does the Potency read?
Answer: 23.9 µM (active)

Question: Which Potency does the source give for COc1ccc(-c2noc(N3CCC(C(=O)N4CCN(c5cccc(OC)c5)CC4)CC3)n2)cc1 here?
Answer: 1.35 µM (active)

— PubChem BioAssay AID1508621 (National Center for Advancing Translational Sciences (NCATS), 2021)
